{"source": "PubChem BioAssay AID1345085", "about": "(National Center for Advancing Translational Sciences (NCATS), 2018)", "note": "Records with an inconclusive call do not appear. Where a call stands in place of a potency, no number is given. Unmarked numbers belong to inactive results. The source made the active and inactive calls. The call rests on the fitted dose curve; in most records, active means well fitted cell-killing curve with a large enough effect; inconclusive means small, poorly fitted or top-dose-only effect, or effect the other way; inactive means no such curve, though single readings can be large or run the other way. Potency means the concentration at half of the fitted maximal effect."}
{"tested_on": "SW626", "test": "Confirmatory qHTS for gynecologic anti-cancer compounds from libraries of approved drugs and bioactive compounds; further: nearly all actives have a fitted effect of over 55% in size", "conditions": "gynecologic cancer cell panel viability, ATPlite luminescence, 48 h; series mostly up to 57.6 µM", "summary_of_the_method": "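IC50 values derive from an ATPlite ATP-content luminescence assay following 48 h treatment at 37 C. Each compound ran as an 11-concentration, threefold series (57.5 uM to 0.977 nM); HEK 293T served as control line for selectivity index.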"}
{"compound": "O=C(Nc1cn[nH]c1-c1nc2ccc(CN3CCOCC3)cc2[nH]1)NC1CC1", "Potency": "inactive"}
{"compound": "O=C(O)C1(Cc2cccc(Nc3nccs3)n2)CCC(Oc2cccc(Cl)c2F)CC1", "note": "(configuration not stated)", "Potency": "inactive"}
{"compound": "Oc1cn2c(n1)Nc1ccc(Cl)c(Cl)c1C2", "Potency": "inactive"}
{"compound": "COc1cc(-c2nn(C3CCC(N4CCN(C(C)=O)CC4)CC3)c3ncnc(N)c23)ccc1NC(=O)c1cc2ccccc2n1C", "note": "(configuration not stated)", "Potency": "27.3 µM (active)"}
{"compound": "CC(C)c1nn(-c2c(Cl)cccc2Cl)c2nc(Cc3ccc(OCCO)cc3)[nH]c(=O)c12", "Potency": "inactive"}
{"compound": "CC(Oc1ccc2[nH]nc(/C=C/c3cnn(CCO)c3)c2c1)c1c(Cl)cncc1Cl", "note": "(configuration not stated)", "Potency": "inactive"}
{"compound": "COc1ccc(CCC(=O)c2c(O)cc(O[C@@H]3O[C@H](CO)[C@@H](O)[C@H](O)[C@H]3O[C@@H]3O[C@@H](C)[C@H](O)[C@@H](O)[C@H]3O)cc2O)cc1O", "Potency": "inactive"}
{"compound": "CCN(CC)CCCC(C)Nc1ccnc2cc(Cl)ccc12", "note": "(configuration not stated)", "Potency": "inactive"}
{"compound": "Cc1cc(CN2CCN(c3c(Br)cnc4nc(-c5ccc(N6CCN(C)CC6)cc5)[nH]c34)CC2)no1", "Potency": "24.3 µM (active)"}
{"compound": "CN(C)C/C=C/C(=O)Nc1cc2c(Nc3ccc(F)c(Cl)c3)ncnc2cc1OC1CCOC1", "note": "(configuration not stated)", "Potency": "27.3 µM (active)"}
{"compound": "N#CC1(c2cccc(C(=O)Nc3cc(Oc4ccc5nc(NC(=O)C6CC6)sc5n4)ccc3F)c2Cl)CC1", "Potency": "4.85 µM (active)"}
{"compound": "Nc1ccc(-c2ccc3ncc4ccc(=O)n(-c5cccc(C(F)(F)F)c5)c4c3c2)cn1", "Potency": "6.11 µM (active)"}
{"compound": "Cc1cnc(Nc2cccc(CN3CCOCC3)c2)nc1Nc1cccc(S(=O)(=O)NC(C)(C)C)c1", "Potency": "24.3 µM (active)"}
{"compound": "O=c1[nH]c(=O)n([C@H]2C[C@H](O)[C@@H](CO)O2)cc1F", "Potency": "inactive"}
{"compound": "CC[C@H](CC#N)OC(=O)N[C@@H](C)c1cccc(NC(=O)Nc2ccc(-c3cnco3)c(OC)c2)c1", "Potency": "inactive"}
{"compound": "COc1ccccc1N1CCN(CC(O)COc2cccc3ccccc23)CC1", "note": "(configuration not stated)", "Potency": "inactive"}
{"compound": "COCCOc1nc(-c2ccc(Cl)c(Cl)c2)n(-c2ccc(NC(=O)CCl)cc2)n1", "Potency": "6.11 µM (active)"}
{"compound": "Cc1cnc(CNC(=O)c2c(=O)c3ccc(N4CCCN(C)CC4)nc3n3c2sc2ccccc23)cn1", "activity change, negative = viability loss": "-6.28% [at 10.7 µM]"}
{"compound": "CCC1C(=O)N(C)c2cnc(Nc3ccc(C(=O)NC4CCC(N5CCN(CC6CC6)CC5)CC4)cc3OC)nc2N1C(C)C", "note": "(configuration not stated)", "Potency": "7.69 µM (active)"}
{"compound": "CN1CCN(c2ccc(OC(F)(F)F)c(Nc3ncc4c(n3)-c3c(c(C(N)=O)nn3CCO)CC4)c2)CC1", "Potency": "inactive"}
{"compound": "Nc1ncnc2c1ncn2[C@@H]1O[C@H](CO)C[C@H]1O", "Potency": "inactive"}
{"compound": "O=C(O)c1ccc(Nc2ncc3c(n2)-c2ccc(Cl)cc2C(c2c(F)cccc2F)=NC3)cc1", "Potency": "inactive"}
{"compound": "CS(=O)(=O)c1ccc(C(=O)Nc2ccc(Cl)c(-c3ccccn3)c2)c(Cl)c1", "Potency": "inactive"}
{"compound": "CC(C)(C(=O)NCC(F)(F)C(F)(F)F)C(=O)NC1C(=O)Nc2ccccc2-c2ccccc21", "note": "(configuration not stated)", "Potency": "inactive"}
{"compound": "CNC1CCC(N(Cc2cccc(-c3ccncc3)c2)C(=O)c2sc3ccccc3c2Cl)CC1", "note": "(configuration not stated)", "Potency": "30.6 µM (active)"}
{"compound": "CC[C@]1(O)C[C@H]2CN(CCc3c([nH]c4ccccc34)[C@@](C(=O)OC)(c3cc4c(cc3OC)N(C=O)[C@H]3[C@@](O)(C(=O)OC)[C@H](OC(C)=O)[C@]5(CC)C=CCN6CC[C@]43[C@@H]65)C2)C1", "Potency": "inactive"}
{"compound": "O=C(/C=C/c1cccc(S(=O)(=O)Nc2ccccc2)c1)NO", "Potency": "1.33 µM (active)"}
{"compound": "Cc1nc2ccc(CN(C)c3ccc(C(=O)NC(CCC(=O)O)C(=O)O)s3)cc2c(=O)[nH]1", "note": "(configuration not stated)", "Potency": "inactive"}
{"compound": "CN[C@@H](C)C(=O)N[C@H]1CN(C(=O)CC(C)C)CC[C@H]2CC[C@@H](C(=O)NC(c3ccccc3)c3ccccc3)N2C1=O", "Potency": "inactive"}
{"compound": "C[C@]12CCC(=O)C=C1[C@@H]1C[C@@H]1[C@H]1[C@@H]3[C@@H]4C[C@@H]4[C@@]4(CCC(=O)O4)[C@@]3(C)CC[C@@H]12", "Potency": "inactive"}
{"compound": "CN(C)/N=N/c1nc[nH]c1C(N)=O", "Potency": "inactive"}
{"compound": "C[C@@]1(C(=O)Nc2ccc(F)nc2)CCCN1c1nc(Nc2cc(C3CC3)[nH]n2)c2cccn2n1", "Potency": "inactive"}
